In the supplement of paper PMC12636033:
± gives the standard deviation of the averaged measurements. The full ranking holds about 33,000 sequences; the median of “E-score (rank enrichment, -0.5 to 0.5)” is about -0.0068, and the highest 2% start at about 0.24. The list comes from a sample in which the highest values are over-represented; it also holds similar and randomly drawn sequences.

tested on: muMax20 (Max(13-93) K31hArg/K57hArg, M65Nle); experiment: PBM 8-mer E-score (E-score (rank enrichment, -0.5 to 0.5)); higher = stronger preferential binding
Procedure: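 Protein binding microarray (universal PBM chip covering all 10-mers in fixed probe flanks) with chemically synthesized human Max(13-93) bHLH-LZ analogs (not full-length Max) bearing noncanonical residues (hArg, Tha, Aib, Nle at 65) and aromatic Cys staples. Read-out per 8-mer (and its reverse complement): E-score (rank-based enrichment, -0.5 to 0.5) and Z-score of median probe intensity.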

Row | Sequence | PBM 8-mer E-score
1 | ATCAGAGG | -0.121 ± 0.076
2 | ACTCTGAG | -0.217 ± 0.068
3 | AATTGATG | 0.264 ± 0.051
4 | ACAAAGCG | 0.0741 ± 0.0089
5 | AATAATGA | 0.269 ± 0.062
6 | AAACACGC | 0.198 ± 0.0045
7 | CCTAAATA | 0.123 ± 0.022
8 | ACATTTAA | 0.258 ± 0.14
9 | GCTTGACC | -0.013 ± 0.069
10 | GGCGGACA | -0.0909 ± 0.047
11 | AACAAGTA | 0.101 ± 0.0032
12 | AGGTGCAT | 0.0164 ± 0.091
13 | CCGCGACA | -0.0992 ± 0.1
14 | GCCAAGAA | 0.106 ± 0.011
15 | ACGCTCGC | 0.0344 ± 0.16
16 | CTTGTTTA | 0.0457 ± 0.0082
17 | GGAAACAA | 0.0706 ± 0.057
18 | CATCGCAA | 0.0394 ± 0.039
19 | CCAAAACC | 0.122 ± 0.057
20 | AATATGGC | 0.24 ± 0.07
21 | TCATGTAA | 0.112 ± 0.08
22 | AGTTTATC | 0.138 ± 0.08
23 | CTTTTCAA | 0.144 ± 0.06
24 | AAGGCCGC | -0.00405 ± 0.027
25 | GACCCAAC | -0.034 ± 0.061

Row | Sequence | PBM 8-mer E-score
26 | ATAAAGTA | 0.228 ± 0.048
27 | ATACGATA | 0.244 ± 0.053
28 | CCTGAAAG | 0.0218 ± 0.0043
29 | ATTAATCC | 0.154 ± 0.022
30 | GTAGACAA | 0.173 ± 0.061
31 | ACACGTGC | 0.452 ± 0.05
32 | CGTGCACG | 0.283 ± 0.13
33 | GTCTTCCA | -0.0719 ± 0.098
34 | CCCTTAGC | -0.0766 ± 0.14
35 | ACGTGTCA | 0.278 ± 0.094
36 | CATTAGTA | 0.0251 ± 0.027
37 | CGAGATCC | -0.163 ± 0.13
38 | ATCGTAAA | 0.211 ± 0.026
39 | AAAATTTG | 0.12 ± 0.17
40 | GCTCGTTA | 0.0811 ± 0.07
41 | CATTTCAA | 0.217 ± 0.053
42 | ACAGGCAT | -0.0411 ± 0.063
43 | CATAAACA | 0.252 ± 0.053
44 | CTACAAGC | -0.0802 ± 0.066
45 | GATAGCGA | -0.086 ± 0.082
46 | CTAGAGCC | -0.187 ± 0.036
47 | ACACCCGG | -0.144 ± 0.016
48 | ATCCGGTA | -0.00311 ± 0.041
49 | ATTGAAAA | 0.306 ± 0.03
50 | AAAACCTC | 0.104 ± 0.039

Row | Sequence | PBM 8-mer E-score
51 | AATTGATA | 0.232 ± 0.016
52 | GCCTCGAC | -0.225 ± 0.022
53 | GGGCTAAC | -0.0713 ± 0.048
54 | CTATCATA | 0.208 ± 0.054
55 | ACAATAAA | 0.275 ± 0.025
56 | GACGGGGA | -0.043 ± 0.026
57 | AAATTATT | 0.2538 ± 0.0012
58 | CTGAGCTA | -0.17 ± 0.098
59 | ATAACGCG | 0.073 ± 0.11
60 | TCACGTAA | 0.0827 ± 0.0065
61 | GTAATTTA | 0.0797 ± 0.016
62 | TCCATTAA | -2.5e-05 ± 0.096
63 | GAGGGGCC | -0.0409 ± 0.045
64 | CATGTGTC | 0.117 ± 0.14
65 | AAAAAAAC | 0.236 ± 0.056
66 | TGATTTAA | 0.177 ± 0.05
67 | CAAATACC | 0.0739 ± 0.027
68 | GATAATGA | -0.00519 ± 0.014
69 | CGTTATAG | 0.262 ± 0.046
70 | ACACAAAG | 0.23 ± 0.078
71 | ACCCCCTG | -0.181 ± 0.16
72 | GGTTTGTA | -0.00997 ± 0.022
73 | ACTGATTA | 0.0963 ± 0.055
74 | CGTACCCC | 0.134 ± 0.012
75 | AATATGTC | 0.0382 ± 0.013

Row | Sequence | PBM 8-mer E-score
76 | ACAATACA | 0.191 ± 0.02
77 | ATGTCCGC | -0.126 ± 0.088
78 | CATTGCGG | -0.148 ± 0.13
79 | ACTGCATG | -0.0337 ± 0.13
80 | CTAATTAA | 0.0707 ± 0.041
81 | ATAAAGCG | 0.0396 ± 0.047
82 | CCGTGACC | -0.272 ± 0.029
83 | ACATGTTC | 0.1643 ± 0.00078
84 | AACGCATA | 0.0704 ± 0.12
85 | GAGTCGTA | 0.0328 ± 0.034
86 | GATAGTAC | 0.0698 ± 0.03
87 | AAGGCCGT | 0.278 ± 0.095
88 | CCCGGCTC | -0.299 ± 0.021
89 | CCATATTA | 0.124 ± 0.062
90 | CCTTGCGC | -0.034 ± 0.012
91 | ATTATATA | 0.242 ± 0.03
92 | AGCATTCC | -0.123 ± 0.17
93 | CCCCCGCC | -0.0877 ± 0.065
94 | CATGGTCC | -0.136 ± 0.14
95 | ACGTGGTG | 0.336 ± 0.015
96 | CAGCCTGA | -0.0558 ± 0.092
97 | AATGAACT | -0.00523 ± 0.086
98 | GAACGGGC | -0.0738 ± 0.11
99 | CTGCTGCC | -0.156 ± 0.007
100 | CTGTGGGA | -0.0483 ± 0.025

Row | Sequence | PBM 8-mer E-score
101 | CGTTATAC | 0.036 ± 0.026
102 | CATGCATC | 0.0441 ± 0.017
103 | CGGCGACC | -0.159 ± 0.097
104 | GATGCTGA | -0.131 ± 0.16
105 | CATGCGTA | 0.259 ± 0.15
106 | ATAATTAT | 0.276 ± 0.0028
107 | ATTAAACA | 0.132 ± 0.15
108 | AACATAAT | 0.31 ± 0.035
109 | CGCAGTGC | -0.12 ± 0.2
110 | CAGATCAA | -0.0923 ± 0.011
111 | CGCATCTA | 0.176 ± 0.0097
112 | ATACATAC | 0.169 ± 0.017
113 | CCTATATC | -0.0516 ± 0.071
114 | AGAGTTCA | -0.124 ± 0.038
115 | AAGCACGT | 0.297 ± 0.12
116 | AATTATTG | 0.191 ± 0.012
117 | AACAGTAA | -0.00834 ± 0.034
118 | TAAAAAAA | 0.159 ± 0.11
119 | ATAATAAG | 0.247 ± 0.051
120 | CTTATATA | 0.226 ± 0.043
121 | CCGTTTCC | 0.0806 ± 0.018
122 | AAGTGTAA | -0.0103 ± 0.021
123 | ATTTGATA | 0.176 ± 0.046
124 | AATGTATA | 0.279 ± 0.074
125 | CCCGAATA | -0.0449 ± 0.17

Row | Sequence | PBM 8-mer E-score
126 | ATTATATG | 0.251 ± 0.03
127 | ACATATTA | 0.241 ± 0.011
128 | GTCGAGGA | -0.115 ± 0.0082
129 | AGATGTGC | -0.0232 ± 0.13
130 | GCGACACA | -0.067 ± 0.12
131 | CAAATACA | 0.325 ± 0.037
132 | AACTACAA | 0.0818 ± 0.066
133 | CTGGAGCC | -0.177 ± 0.015
134 | ATAACTAG | 0.0985 ± 0.14
135 | GAATAAAA | 0.0698 ± 0.033
136 | CTGTTTGA | 0.143 ± 0.011
137 | ATAGTTAG | 0.0831 ± 0.052
138 | GGCACAGA | -0.0856 ± 0.03
139 | CTATGCCA | 0.0539 ± 0.12
140 | AGCGGTGA | -0.233 ± 0.0025
141 | GAGTCACC | -0.0777 ± 0.02
142 | AAATACAC | 0.273 ± 0.038
143 | AATTTGCA | 0.149 ± 0.052
144 | ACATGAGA | 0.253 ± 0.039
145 | ATGCATCA | 0.276 ± 0.059
146 | GAGGTGGA | -0.138 ± 0.1
147 | AAGTAGAT | 0.0944 ± 0.081
148 | ATTATACA | 0.174 ± 0.083
149 | TCGGCCAA | -0.181 ± 0.076
150 | ATCCGCGC | -0.227 ± 0.043

Row | Sequence | PBM 8-mer E-score
151 | ACCCCGCC | 0.27 ± 0.04
152 | GAAGACGA | -0.0988 ± 0.065
153 | AACGTGGT | 0.285 ± 0.029
154 | CTATGTGC | 0.175 ± 0.034
155 | ACCAACAC | 0.174 ± 0.0053
156 | ATGCGCAA | 0.0942 ± 0.019
157 | GCAGGTGA | -0.0216 ± 0.0013
158 | TCGCTACA | 0.115 ± 0.042
159 | ATCTCCCA | 0.0498 ± 0.043
160 | CTAATATA | 0.214 ± 0.0087
161 | CCGTGGCA | -0.149 ± 0.013
162 | AATCAACA | 0.256 ± 0.032
163 | TCCCGACA | -0.0715 ± 0.11
164 | GAGTCCAA | -0.159 ± 0.12
165 | CGGACAGC | -0.13 ± 0.064
166 | ATATGTGG | 0.261 ± 0.098
167 | ACCAAAAT | 0.168 ± 0.03
168 | CTATAACC | 0.0519 ± 0.0013
169 | ATTTAGAC | 0.0494 ± 0.067
170 | TATTGTAA | 0.242 ± 0.023
171 | GCACGTGA | 0.392 ± 0.1
172 | AAAAAACC | 0.2 ± 0.036
173 | GTATGAGA | 0.161 ± 0.072
174 | TCCACGCA | 0.0588 ± 0.069
